Most compounds without a hit are left out; they make up all but 5.7% or so of the library.
GLP1R ag: agonists of human GLP-1 receptor | actives 0.007% (n = 380,000) | Potency, µM (series often up to 45.6 µM), for the others: at the highest dose activation, actives largely listed as activators | P43220 | HEK293 GLP-1R CRE-luciferase, luminescence, 4-6 h; cells express a hypersensitive GLP-1R form; further: potency means the concentration at half of the fitted maximal effect; % of control where 0% means no effect
GLP-1R inv ag: GLP-1 receptor (human) inverse agonism. P43220. HEK293 GLP-1R CRE-luciferase, luminescence, 24 h; GLP-1R form is constitutively active. Potency, µM (doses to about 38.3 µM), without a hit: at the top dose activity change, negative = inhibition, actives largely listed as inhibitors. actives 1.6% (n = 410,000). AID 624417; further: potency means the concentration at half of the fitted maximal effect; on the % scale 0 is the no-effect control and ±100 the full control effect; nearly all actives have a fitted effect of over 55% in size
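HEK293 cells stably co-expressing constitutively active GLP-1R and a cAMP-responsive luciferase reporter were seeded in DMEM with 10% Nu serum, given compounds after 12 h, and incubated 24 h at 37 deg C. Luminescence was then read.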
D3 antag: D3 dopamine receptor (human) antagonism | P35462 | D3R cells, DiscoveRx beta-arrestin luminescence, antagonist mode; active compounds read low | max response, negative = inhibition, % | actives 2.5% (n = 360,000) | AID 652054; in the data active means max response below about -50%; inconclusive means no clear call, values can overlap the other calls; further: on the % scale 0 is the no-effect control and ±100 the full control effect
Target sequence (P35462 whole entry, looked up): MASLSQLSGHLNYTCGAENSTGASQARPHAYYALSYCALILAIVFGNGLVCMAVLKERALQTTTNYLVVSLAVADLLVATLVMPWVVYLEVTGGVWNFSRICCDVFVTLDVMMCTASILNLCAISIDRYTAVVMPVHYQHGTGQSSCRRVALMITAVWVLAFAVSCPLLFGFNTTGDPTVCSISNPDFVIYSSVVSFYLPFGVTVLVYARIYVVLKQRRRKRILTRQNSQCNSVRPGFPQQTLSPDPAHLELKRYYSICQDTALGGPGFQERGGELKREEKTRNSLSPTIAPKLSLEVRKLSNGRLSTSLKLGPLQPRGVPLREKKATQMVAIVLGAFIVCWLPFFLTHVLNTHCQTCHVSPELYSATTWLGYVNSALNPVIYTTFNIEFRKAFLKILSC
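Cells expressing the human receptor were seeded at 1500 cells/well, incubated overnight at 37 degrees C in 5% CO2, then exposed to library compounds with dopamine controls for 90 minutes at 37 degrees C before luminescent detection.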
DRD3 agonist: agonists of human D3 dopamine receptor; D3R DiscoveRx beta-arrestin cells, luminescence, 90 min; max activation, %; actives 0.58% (n = 410,000); in the data active means max activation above about 30%; further: 0% is about no effect
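Agonist-mode cell screen: cells plated at 1500/well and incubated overnight at 37 °C, then exposed to library compounds for 90 min at 37 °C. Detection reagent was added for 30–60 min at room temperature, and luminescence was read.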
ClpP mod: qHTS Assay for Activators of ClpP. ATP-dependent Clp protease proteolytic subunit (Bacillus subtilis (strain 168)), P80244. purified B. subtilis ClpP, FRET peptide cleavage, 20 min. Potency, µM (doses to about 57.5 µM), inactives show top-dose activity change, negative = active. actives 1.9% (n = 340,000); active means well fitted falling curve with a large enough effect; inconclusive means small, poorly fitted or top-dose-only effect; inactive means no such curve, though single readings can be large or run the other way; further: potency means the concentration at half of the fitted maximal effect; the source files actives as falling curves though it sought activators and does not explain the sign; nearly all actives have a fitted effect of over 65% in size
Target sequence (P80244 whole entry, looked up): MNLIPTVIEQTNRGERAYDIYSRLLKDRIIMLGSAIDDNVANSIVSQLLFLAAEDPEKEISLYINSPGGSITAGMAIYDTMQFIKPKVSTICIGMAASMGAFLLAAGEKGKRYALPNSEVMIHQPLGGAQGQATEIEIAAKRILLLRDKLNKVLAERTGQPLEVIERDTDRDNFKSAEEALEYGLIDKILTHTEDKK
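Purified B. subtilis ClpP, 10 microg/mL final in Tris/HCl pH8 with KCl, BSA, glycerol and Tween-20, cleaved an Abz/nitrotyrosine-quenched decapeptide. Fluorescence (ex 320, em 430) was read at 0 and 20 min at room temperature. Delta was normalized to 5.8 microM ADEP and DMSO/no-enzyme controls.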
HEK293 tox: cytotoxicity counter-screen for GLP-1 receptor inverse agonists; HEK293 cAMP-luciferase reporter cells, luminescence, 24 h; Potency, µM (doses to about 38.3 µM), for the others: at the highest dose activity change, negative = inhibition, hits mostly inhibitors; actives 0.13% (n = 410,000); AID 624418;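 further: loss of luciferase light is scored as toxicity; potency means the concentration at half of the fitted maximal effect; on the % scale 0 is the no-effect control and ±100 the full control effect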
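MLSMR compounds, 24 hr on cells at 37 deg C/5% CO2; luminescence after luciferase reagent (12 min RT). Inhibition counted as the undesired cytotoxic outcome.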
Starred values were filed as active, the others as inactive; ? = inconclusive; nt = no result shown; ! = a repeat was not active. Unless noted, the call rests on the fitted dose curve; in most records, active means well fitted curve in the direction sought with a large enough effect; inconclusive means small, poorly fitted or top-dose-only effect, or another doubt; inactive means no such curve, though single readings can be large; an effect the other way counts as inactive or inconclusive.

SMILES	GLP1R ag	GLP-1R inv ag	D3 antag	DRD3 agonist	ClpP mod	HEK293 tox
COc1cc(OC)cc(-c2c(-c3cccs3)c3cc(-c4ccc5[nH]ccc5c4)ccc3n2C)c1	-4.9%	?	16.7	38.6*	2.6%	8.3%
CCOc1ccc(NC(=O)NCCN2CCN(c3cccc(C)c3C)CC2)cc1	3.6%	-22.5%	-59.2*	63.5*	-1.2%	-14.8%
Fc1ccc(Sc2cc(Cl)c(-c3ccccc3)nn2)cc1	19.2%	?	0.0	-3.1	28.2µM*	-7.9%
O=[N+]([O-])c1ccc(S(=O)(=O)NN=Cc2ccc(Cl)c(Cl)c2)cc1	1.6%	-14.8%	-51.4*	7.3	nt	-10.0%
COc1ccc(NC(=O)c2ccc3[nH]c(C)c(C)c3c2)c(OC)c1	24.7%	-18.2%	-52.8*	-16.8	nt	-9.1%
Cc1ccc(NC(=O)c2cc3c(s2)CCCC3)cc1S(=O)(=O)Nc1ccccc1Cl	-3.7%	?	-11.7	2.6	25.1µM*	-8.0%
COc1ccc(NC(=O)c2cc3nc(-c4ccc(C)c(C)c4)cc(C(F)(F)F)n3n2)cc1	nt	16.3%	nt	-8.9	-0.9%	26.8%
O=C(NCc1cccc(C(F)(F)F)c1)c1[nH]c(C(F)(F)F)nc1-c1ccccc1	-3.1%	?	-63.0*	-9.9	-15.5%	-17.7%
COc1ccc(OCCCC(=O)Nc2cc(S(=O)(=O)N3CCCCC3)ccc2C)cc1	-5.2%	5.62µM*	-27.2	-3.4	-13.0%	2.2%
COC(=O)CC1Oc2ccc(Cl)cc2-n2cc(-c3ccc(F)cc3)nc21 (stereo unspecified)	0.7%	12.0%	nt	49.7*	-2.8%	0.5%
O=C(Nc1cccc(Oc2ccccc2)c1)c1ccc(-n2cncn2)c2ccoc12	-3.4%	-4.5%	98.9	21.2	-9.5%	4.5%
CC(=O)c1cccc(NC(c2ccc(F)cc2)c2nnc(-c3ccccc3)o2)c1 (stereo unspecified)	-6.5%	?	nt	16.7	-17.3%	-21.7%
O=[N+]([O-])c1ccccc1S(=O)(=O)N(CC(O)CN1CCCCC1)c1ccccc1 (stereo unspecified)	14.4%	7.2%	-17.7	-23.0	nt	7.3%
COC(=O)c1c(-c2ccc(OC)cc2)sc2cc(OC)c(OC)cc12	30.9%	16.2%	84.0	19.4	3.8%	-1.8%
CCOc1ccc(NC(=O)CN2C(=O)C(c3ccccc3)=NC23CCCCCC3)cc1	nt	?	nt	-3.9	0.8%	-7.3%
CC(C)N1CCCC(C)(C(=O)Nc2nc3ccccc3n2C)C1 (stereo unspecified)	-6.3%	1.7%	20.0	9.7	0.6%	7.4%
CCOC(=O)c1cnc(-n2nc(C)cc2C)nc1N(CC)CC	20.6%	0.0%	-58.6*	-10.6	0.5%	2.82µM*
O=C(Cc1c(Sc2ccccc2)c2ccccc2n1Cc1ccccc1)NCCO	6.2%	?	-73.0*	-24.3	-0.4%	-5.7%
Cc1ccc(-n2c(Cc3ccccc3)nnc2SCc2nc(-c3cccs3)no2)cc1C	nt	?	nt	-12.9	-1.4%	-13.3%
CCOC(=O)Cc1csc(NC(=O)c2ccc(Cl)s2)n1	-2.7%	?	12.7	28.6	1.2%	0.1%
O=C(NCCN1CCN(c2ccccc2)CC1)c1cccc(Cl)c1	-0.4%	-18.1%	-56.4*	24.4	-2.7%	1.8%
COc1ccc(CN2CCC(C(=O)NC(C)c3cccc4ccccc34)CC2)cc1 (stereo unspecified)	5.1%	-28.3%	?	-10.3	-1.6%	0.2%
N#Cc1ccccc1N/C=C/C(=O)c1ccc(Cl)cc1	10.9%	6.31µM*	-3.6	-2.9	nt	-1.5%
C=CCN(C)CCCCCCOc1ccc(C(=O)c2ccc(Br)cc2)c(F)c1	nt	nt	nt	nt	1.0%	nt
COCCNCCCCOc1ccc(Br)cc1C	0.1%	?	-0.1	-31.0	-1.4%	6.5%
SMILES	GLP1R ag	GLP-1R inv ag	D3 antag	DRD3 agonist	ClpP mod	HEK293 tox
CCOc1ccc(-c2cc(C(=O)Nc3ccc(C)c(NS(C)(=O)=O)c3)[nH]n2)c(C)c1	-2.6%	7.08µM*	0.0	-14.9	2.4%	?
CC1(C(=O)NS(=O)(=O)C2CC2)CCCN(C(=O)c2ccc(F)c(Cl)c2)C1 (stereo unspecified)	-2.3%	11.2%	14.2	5.2	1.6%	0.2%
COc1cc([N+](=O)[O-])cc(/C=N/NC(=O)C(O)(c2ccccc2)c2ccccc2)c1O	13.6%	?	-54.7*	-29.0	nt	-27.4%
CCOC(=O)CCCCCC(=O)Nc1ccc2c(c1)C(=O)N([C@H](C)CO)C[C@H](C)[C@@H](CN(C)C(=O)Nc1ccccc1)OCCCC[C@@H](C)O2	6.5%	?	-17.1	-3.0	-5.9%	-18.1%
COc1cc(NS(=O)(=O)c2ccc(C)cc2)c2ncccc2c1	14.0%	?	-55.0*	-16.3	-7.4%	?
CCOC(=S)SSC(=S)OCC	9.1%	nt	nt	7.3	nt	nt
CCN(c1cccc(C)c1)c1ncnc2c1cnn2-c1cccc(Cl)c1	nt	-1.5%	nt	8.6	4.1%	-12.5%
O=C(O)CC/C(=N\Nc1ccc(S(=O)(=O)N2CCCC2)cc1[N+](=O)[O-])c1cccs1	-0.8%	-8.1%	-27.5	-6.3	-3.1%	-24.0%
CC12CCC(C(=O)N(CSC(=S)N/N=C\c3ccccc3)C1=O)C2(C)C (stereo unspecified)	-4.3%	?	-69.1*	4.8	-0.3%	-2.9%
CCN(CC)C(=O)C1=C(C)N(Cc2ccccc2)C(=O)C(CC(=O)NCCN2CCOCC2)C1 (stereo unspecified)	-5.4%	5.0%	14.8	0.9	0.5%	1.8%
CCc1ccc([C@@H]2CC=C(C(=O)O)[C@H](c3ccccc3)N2S(=O)(=O)c2ccc(C)cc2)cc1	4.0%	-0.4%	?	-8.3	1.8%	0.4%
COc1ccc(-c2noc(-c3cccnc3N3CCN(c4ccc(OC)cc4)CC3)n2)cc1	nt	7.1%	nt	2.1	-10.2%	2.5%
CCCCc1ccc(NC(=S)Nc2ccc(Nc3ccc(OC)cc3)cc2)cc1	-2.9%	?	-80.5*	-4.5	-3.4%	10.4%
COC(=O)c1c(C#N)c(N)nc2c1CCCC2	0.9%	15.1%	30.4	4.2	28.2µM*	20.9%
CC(=O)CC/C=C(\C)CC/C=C(/C)CC/C=C(\C)CCC=C(C)C	-0.9%	nt	nt	nt	nt	nt

Bioassay records (PubChem)
